Test results: PubChem BioAssay AID504329 (Southern Research Specialized Biocontainment Screening …, 2011)
Hit rate of the full screen: of about 340,000 compounds, about 1,000 (0.29%) were called active. Cut-off read from the data, not from the text of the source: inconclusive = inhibition above about 27% without an active follow-up result; inactive = below that. These entries were drawn from the full list. Results with a measured potency or affinity are listed apart.

Test: H1N1 influenza NS1A inhibitors, functional cell based assay (AID 504329)
Conditions: percent inhibition, at 12.5 µM, active compounds read high
With `O=c1ccc(/C=C/c2ccccc2)nn1Cc1ccc(F)cc1` the inhibition was 1.19% (inactive). For `Cn1c(C(=O)O)cc2cc(Oc3ccccc3)ccc21`, the inhibition was -27.7% (inactive). For `O=C1CCC(=O)N1OCCOc1ccccc1`, the inhibition was 6.54% (inactive). With `COc1ccc(/C=C/C(=O)OCC(=O)Nc2cccc(C(C)=O)c2)cc1` the inhibition was -8.13% (inactive). For `O=[N+]([O-])c1ccc(CSc2nc3ccccc3o2)cc1`, the inhibition was 11.7% (inactive). In the case of `O=[N+]([O-])c1ccc(Cl)cc1Sc1nc2ccccc2o1`, the inhibition is reported as 4.69% (inactive). For `CCN(Cc1cnn(C)c1)C(=O)CC1C(=O)NCCN1Cc1cccc(OC)c1OC` (stereo not given), the inhibition was -0.14% (inactive). In the case of `C[N+]1=C(/C=C/Nc2ccccc2Cl)C(C)(C)c2ccccc21`, the inhibition is reported as 3.87% (inactive). In the case of `C[N+]1=C(/C=C/Nc2ccccc2)C(C)(C)c2ccccc21`, the inhibition is reported as -0.67% (inactive). With `O=c1c(-c2ccccc2)c(O)cc(-c2ccncc2)n1-c1ccc(Cl)cc1` the inhibition was 1.22% (inactive). With `COc1cccc(OC)c1C(=O)Nc1sc2c(c1C(N)=O)CCN(Cc1ccccc1)C2` the inhibition was 0.91% (inactive). In the case of `O=[N+]([O-])c1ccc(C[n+]2cccc3c4ccccc4ccc32)cc1`, the inhibition is reported as -5.37% (inactive). With `O=[N+]([O-])c1ccc(C[n+]2cccc3ccccc32)cc1` the inhibition was 2.93% (inactive). In the case of `CN1CCN(C2=C(NS(=O)(=O)c3cccs3)C(=O)c3ccccc3C2=O)CC1`, the inhibition is reported as -3.67% (inactive). With `O=C1C(NS(=O)(=O)c2cccs2)=C(N2CCN(c3cccc(Cl)c3)CC2)C(=O)c2ccccc21` the inhibition was 19.4% (inactive). With `O=C1C(NS(=O)(=O)c2cccs2)=C(N2CCN(Cc3ccccc3)CC2)C(=O)c2ccccc21` the inhibition was 13.7% (inactive). For `O=C1C(NS(=O)(=O)c2cccs2)=C(N2CCOCC2)C(=O)c2ccccc21`, the inhibition was 10.6% (inactive). For `CCOC(=O)N1CCN(S(=O)(=O)N2CCCC(C(=O)NCc3ccc(OC)cc3)C2)CC1` (stereo not given), the inhibition was -1.33% (inactive). With `CCOC(=O)c1cnc2c(OC)cccc2c1N1CCN(c2ccccn2)CC1` the inhibition was 3.27% (inactive). For `CC(=O)OCCc1c(C)nc2nc[nH]n2c1=O`, the inhibition was -2.62% (inactive). In the case of `O=C(Cc1ccc(Cl)cc1)Nc1ccccc1C(=O)Nc1ccc(C(=O)O)cc1`, the inhibition is reported as 9.57% (inactive). With `O=C1CCN(S(=O)(=O)c2ccccc2)CCN1CCOCc1ccc(Cl)cc1` the inhibition was -21.7% (inactive). With `Cc1ccc(S(=O)(=O)NC(=O)Nc2ccccc2)cc1` the inhibition was -7.51% (inactive). With `Cc1ccc(S(=O)(=O)NC(=O)Nc2ccc(F)cc2)cc1` the inhibition was -6.14% (inactive). With `O=C(CCc1nnc(Cc2ccc(-c3ccccc3)cc2)o1)NCC1CC1` the inhibition was -11.2% (inactive). In the case of `COc1ccc(CCN2CC(C(=O)Nc3ccccc3F)CC2=O)cc1OC` (stereo not given), the inhibition is reported as -13.5% (inactive). For `O=C(NCCCn1ccnc1)C(=O)NCC1OCCN1S(=O)(=O)c1ccc(Cl)cc1` (stereo not given), the inhibition was 13.8% (inactive). For `O=C(NCCCn1ccnc1)C(=O)NCC1OCCN1S(=O)(=O)c1ccc(F)cc1` (stereo not given), the inhibition was 19.7% (inactive). For `Cc1ccc(/C=C/C(=O)NC(C)c2ccccc2)cc1` (stereo not given), the inhibition was 2.36% (inactive). In the case of `O=C(CSCc1ccc([N+](=O)[O-])cc1)Nc1ccccc1C(=O)O`, the inhibition is reported as -16.2% (inactive). In the case of `COc1cc([N+](=O)[O-])c(N2CCOCC2)c([N+](=O)[O-])c1OC`, the inhibition is reported as 3.06% (inactive). With `O=[N+]([O-])c1cc(Cl)ccc1N1CCOCC1` the inhibition was 6.25% (inactive). In the case of `Cc1cccc(OC(=O)n2c(=S)oc3cc(Cl)ccc32)c1`, the inhibition is reported as 1.29% (inactive). With `CC(C)[C@H](NC(=O)C1CCN(C(=O)[C@@H]2CCCN2)CC1)C(=O)NCc1ccc(F)cc1` the inhibition was -5.22% (inactive). For `COc1ccccc1C(=O)NC(=S)/C=C1/N(C)c2ccccc2C1(C)C`, the inhibition was 22.9% (inactive). In the case of `Cc1ccc(C(=O)NC(=S)/C=C2\N(C)c3ccccc3C2(C)C)cc1`, the inhibition is reported as 5.06% (inactive). In the case of `O=C(COc1cccc(NC(=O)c2cccs2)c1)c1ccc(F)cc1`, the inhibition is reported as -6.64% (inactive). With `Cc1onc(-c2ccccc2)c1C(=O)NC(=S)NNC(=O)c1ccccc1O` the inhibition was 20.2% (inactive). With `COc1ccccc1C(=O)NNC(=S)NC(=O)c1cccs1` the inhibition was 8.16% (inactive). For `COc1ccc(C(=O)NC(=S)NNC(=O)c2ccccc2O)cc1`, the inhibition was 0.2% (inactive). In the case of `Cc1ccccc1C(=O)NNC(=S)NC(=O)c1cccs1`, the inhibition is reported as -2.01% (inactive). For `Cc1onc(-c2ccccc2)c1C(=O)NC(=S)NNC(=O)c1ccc(O)cc1`, the inhibition was 22% (inactive). In the case of `O=C(NC(=S)NNC(=O)c1cc2ccccc2cc1O)c1ccco1`, the inhibition is reported as 12.9% (inactive). With `O=C(NNC(=O)c1ccccc1O)c1ccco1` the inhibition was -15.8% (inactive). For `O=C(NC(=S)NNC(=O)c1ccco1)c1ccc(F)cc1`, the inhibition was 9.62% (inactive). With `O=C(c1ccc([N+](=O)[O-])cc1)N(c1ccccn1)c1ccccn1` the inhibition was 2.4% (inactive). In the case of `Cc1ccc(NC(=O)c2cccc(NC(=O)/C=C/c3ccco3)c2)cc1C`, the inhibition is reported as -4.7% (inactive). In the case of `Cc1cccc(-c2ccc3ncnc(NCc4cccs4)c3c2)c1`, the inhibition is reported as -11% (inactive). For `O=C(O)c1cc2ccccc2n1-c1ccccc1`, the inhibition was 16.9% (inactive). In the case of `CN(C)N=C1c2cc(S(=O)(=O)N3CCOCC3)ccc2-c2ccc(S(=O)(=O)N3CCOCC3)cc21`, the inhibition is reported as 19.5% (inactive). For `O=C(CCN1C(=O)/C(=C/c2ccccc2Cl)SC1=S)Nc1cccnc1`, the inhibition was -1.44% (inactive). For `O=C(CCN1C(=O)c2ccccc2S1(=O)=O)N1CCN(c2ccccc2F)CC1`, the inhibition was -1.99% (inactive). For `O=C(NC(=S)NNC(=O)c1ccccc1O)c1ccc([N+](=O)[O-])cc1`, the inhibition was 1.41% (inactive). With `Cc1ccccc1C(=O)NNC(=S)NC(=O)c1cccnc1` the inhibition was 2.35% (inactive). For `Cc1ccccc1C(=O)NNC(=S)NC(=O)c1ccccc1`, the inhibition was -4.23% (inactive). With `Cc1ccc(C(=O)NC(=S)NNC(=O)c2ccccc2O)cc1` the inhibition was 34.2% (inactive). In the case of `O=C(NNC(=S)NC(=O)c1ccccc1)c1cccnc1`, the inhibition is reported as 4.4% (inactive). For `O=C(NNC(=S)NC(=O)c1ccccc1)c1cccc([N+](=O)[O-])c1`, the inhibition was -20.7% (inactive). For `Cc1ccc(-n2c(CNc3ccc(F)cc3)nnc2SCC(N)=O)cc1`, the inhibition was 6.65% (inactive). For `Cc1cccc(NS(=O)(=O)c2cccc(C(=O)N3CCN(C/C=C/c4ccccc4)CC3)c2)c1`, the inhibition was -7.79% (inactive). For `CCN(c1ccccc1)S(=O)(=O)c1ccc2c(c1)CCCN2C(C)=O`, the inhibition was 5.4% (inactive). For `CC(=O)CCCC(NS(=O)(=O)CCC(Cl)(Cl)Cl)c1ccccc1` (stereo not given), the inhibition was 1.88% (inactive). For `Oc1ccccc1C=NCCN=Cc1ccccc1O`, the inhibition was 18.6% (inactive). With `Oc1ccccc1C=NCCCCCCN=Cc1ccccc1O` the inhibition was -8.96% (inactive). In the case of `COc1cccc(CN(C)C(=O)c2ccc(OCC(=O)N3CCOCC3)c(OC)c2)c1`, the inhibition is reported as -6.73% (inactive). For `COc1ccccc1OCc1nc2ccccc2[nH]1`, the inhibition was 1.78% (inactive). With `CCOC(=O)c1nc(Nc2ccc(Nc3ccccc3)cc2)c2ccccc2n1` the inhibition was 10.9% (inactive). In the case of `CCOC(=O)c1nc(Nc2ccc(N3CCOCC3)cc2)c2ccccc2n1`, the inhibition is reported as -12.1% (inactive). With `CCCCCC(=O)Nc1ccc(S(=O)(=O)Nc2nccc(C)n2)cc1` the inhibition was -0.66% (inactive). For `Cc1ccc2nc(C)cc(N3CCOCC3)c2c1`, the inhibition was -16.8% (inactive). In the case of `Cc1csc(NC(=O)CSc2nnc(NC(=O)C3CC(=O)N(c4ccccc4)C3)s2)n1` (stereo not given), the inhibition is reported as -4.67% (inactive). With `COc1ccc(NC(=O)CSc2ccc(-c3ccccn3)nn2)cc1OC` the inhibition was 1.4% (inactive). For `Cc1nnc(NC(=O)CSc2ccc3nnc(-c4ccccn4)n3n2)s1`, the inhibition was 15.4% (inactive). In the case of `COc1ccc(C)cc1NC(=O)CSc1ccc(-c2cccnc2)nn1`, the inhibition is reported as -8.69% (inactive). For `O=C(CSc1ccc(-c2ccccn2)nn1)Nc1nccs1`, the inhibition was 4.83% (inactive). For `O=C(CSc1ccc2nnc(-c3ccncc3)n2n1)Nc1nccs1`, the inhibition was -1.97% (inactive). With `Cc1csc(NC(=O)CSc2ccc(-c3ccccc3)nn2)n1` the inhibition was -3.27% (inactive). In the case of `Cc1ccccc1NC(=O)CSc1ccc(-c2ccccn2)nn1`, the inhibition is reported as 12.1% (inactive). With `Cc1ccc(NC(=O)CSc2ccc(-c3ccccn3)nn2)c(C)c1` the inhibition was 3.42% (inactive). For `COc1cccc(N2CCN(C(=S)Nc3ccccc3)CC2)c1`, the inhibition was 4.19% (inactive). For `COc1ccc(CCNC(=O)COC(=O)c2ccc(C)s2)cc1`, the inhibition was -10% (inactive). In the case of `COc1ccc(C(CNC(=O)C2CC(=O)N(Cc3ccc(C)cc3)C2)N(C)C)cc1` (stereo not given), the inhibition is reported as -3.01% (inactive). With `O=C(NCCc1ccc(F)cc1)C1CCCCC1` the inhibition was 2.71% (inactive). For `CCOC(=O)C1CCCN(C(=O)COc2ccc(N(C)S(=O)(=O)c3ccc(F)cc3)cc2)C1` (stereo not given), the inhibition was -23.6% (inactive). In the case of `Cc1nnc(SCC(=O)Nc2ccc(Cl)cn2)n1Cc1ccccc1`, the inhibition is reported as 1.7% (inactive). In the case of `CCOC(=O)Nc1n[nH]c(NC(=O)OCC)c1[N+](=O)[O-]`, the inhibition is reported as 8.99% (inactive). For `CN1/C(=C\C=Nc2ccc3ccccc3c2)C(C)(C)c2ccccc21`, the inhibition was 2.41% (inactive). With `CN1/C(=C\C=Nc2ccccc2)C(C)(C)c2ccccc21` the inhibition was -3.07% (inactive). In the case of `CN1/C(=C\C=N\O)C(C)(C)c2ccccc21`, the inhibition is reported as -7.5% (inactive). With `CO/N=C/C=C1/N(C)c2ccccc2C1(C)C` the inhibition was 11.6% (inactive). For `Cc1ccc(-c2nc(CNC(=O)c3cc(C)on3)cs2)cc1`, the inhibition was -7.61% (inactive). For `O=C(N/N=C/c1ccccc1)C1CCCN1C(=O)c1cc([N+](=O)[O-])cc([N+](=O)[O-])c1` (stereo not given), the inhibition was -6.49% (inactive). For `CNS(=O)(=O)c1cccc(C(=O)OCc2cc(=O)n3cc(Br)ccc3n2)c1`, the inhibition was 1.47% (inactive). For `CCCCCSc1cc(OC)c(CCN)cc1OC`, the inhibition was 15.3% (inactive). For `CCCCCSc1cc(OC)c(CCN(C)C)cc1OC`, the inhibition was 10.3% (inactive).
